The panel holds about 83,000 compounds, 20% with a hit somewhere; the sample as a whole holds those more often.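 For each line, cells grew in 96-well plates with the test compound present at a single concentration for 48 hours.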 Values without a mark were called inactive. Activity calls are given as the source filed them. How the source made its calls: active means growth percent below 10; inactive means the rest.

Among the test systems are SK-MEL-2 melanoma; EKVX NSCLC; SN12C renal; UO-31 renal; TK-10 renal; ACHN renal; CAKI-1 renal; A498 renal; CCRF-CEM leukemia; MOLT-4 leukemia.
Common to all, as to assay: NCI-60 one-dose screen, 48 h (100 = growth as untreated, 0 = no growth, -100 = all killed)
Common to all, as to conditions: 10 µM unless noted

Turning to `C=C(C)[C@@H]1CC[C@]2(C(=O)N3CCN(C)CC3)CC[C@]3(C)[C@H](CC[C@@H]4[C@@]5(C)C/C(=C/c6ccc(C(F)(F)F)cc6)C(=O)C(C)(C)[C@@H]5CC[C@]43C)[C@@H]12`, the growth in the assay on SK-MEL-2 melanoma was 106%; in the assay on EKVX NSCLC, 87.7%; with SN12C renal it was 92.9%; in the assay on UO-31 renal, 73.5%; in the assay with TK-10 renal, 105%; in the assay on ACHN renal, 96.4%. Besides, the growth with CAKI-1 renal was 68.7%; in the assay with A498 renal, 97.4%; with CCRF-CEM leukemia it was 88%; in the assay on MOLT-4 leukemia it was 63.8%.

As to `Cc1ccc(/C=C(\C#N)c2cc3ccccc3n2C)cc1`, the growth in the assay on SK-MEL-2 melanoma was 75.7%; in the assay on EKVX NSCLC, 48.4%; with SN12C renal, 39.5%; in the assay on UO-31 renal, 56.8%; in the assay with TK-10 renal, 99.3%; in the assay on ACHN renal, 42.9%. Also, the growth is 34.4% in the assay on CAKI-1 renal, 10.4% in the assay on A498 renal, 13.9% in the assay on CCRF-CEM leukemia and 21.6% in the assay with MOLT-4 leukemia.

As for `CC1(C)CC[C@]2(C(=O)NCCNCCN)CC[C@]3(C)C(=CC[C@@H]4[C@@]5(C)CCC(=O)C(C)(C)[C@@H]5CC[C@]43C)[C@@H]2C1`, the growth in the assay on SK-MEL-2 melanoma was 82.4%; in the assay on EKVX NSCLC, 94.8%; in the assay on SN12C renal it was 14.2%; in the assay with UO-31 renal, 87.8%; in the assay with TK-10 renal, 127%; in the assay on ACHN renal, 12.2%. The growth in the assay on CAKI-1 renal was 27.1%; in the assay with A498 renal, 81.5%; in the assay on CCRF-CEM leukemia, -17.8% (active); in the assay on MOLT-4 leukemia, 3.49% (active).

Take `COc1cccc(-c2nn(-c3ccccc3)cc2-c2ccnc(NCCCNS(=O)(=O)c3ccc(Cl)cc3)c2)c1`: the growth was 47.1% with SK-MEL-2 melanoma; 64% with EKVX NSCLC; 49.3% in the assay with SN12C renal; 22% with UO-31 renal; 52.3% with TK-10 renal; 38.6% in the assay on ACHN renal. Besides, the growth in the assay with CAKI-1 renal is 49.1%; in the assay with A498 renal it was 42.3%; with CCRF-CEM leukemia, 21.4%; in the assay on MOLT-4 leukemia, 14.8%.

For the compound `Nc1c(C(=O)Nc2c(Cl)cccc2Cl)sc2nc3c(cc12)CCCC3`, the growth is 75.8% in the assay with SK-MEL-2 melanoma; 102% in the assay with EKVX NSCLC; 69.6% with SN12C renal; 84.3% in the assay with UO-31 renal; 90.2% with TK-10 renal; 87.7% in the assay with ACHN renal. Further, the growth with CAKI-1 renal is 79.3%; with A498 renal, 79.7%; in the assay with CCRF-CEM leukemia it was 55.1%; with MOLT-4 leukemia, 46.9%.

In the case of `Cc1ccc(-c2ccc(/C=C(\C#N)c3nc(-c4ccco4)cs3)o2)cc1`, the growth was 104% in the assay with SK-MEL-2 melanoma; 52.1% in the assay with EKVX NSCLC; 97.1% in the assay on SN12C renal; 79% with UO-31 renal; 69.9% in the assay on TK-10 renal; 98.6% in the assay on ACHN renal. The growth in the assay with CAKI-1 renal is 94.5%; in the assay with A498 renal, 106%; with CCRF-CEM leukemia, 79.1%; in the assay on MOLT-4 leukemia it was 94.6%.

In the case of `O=C1/C(=C\C(Cl)=C/c2ccc([N+](=O)[O-])cc2)SC(=S)N1CCc1ccc(O)cc1`, the growth was 0.0993% (active) in the assay with SK-MEL-2 melanoma; -43% (active) in the assay with EKVX NSCLC; -9.23% (active) with SN12C renal; -91.4% (active) in the assay on UO-31 renal; -32.7% (active) in the assay on TK-10 renal; -89.4% (active) in the assay on ACHN renal. Further, the growth in the assay with CAKI-1 renal was -70.5% (active); in the assay on A498 renal, -27.5% (active); with CCRF-CEM leukemia, 8.16% (active); in the assay on MOLT-4 leukemia, 7.65% (active).

As for `COc1ccc(-c2cc(-c3cccs3)n(N=O)c(=O)c2C#N)cc1`, the growth in the assay on SK-MEL-2 melanoma is 105%; in the assay on EKVX NSCLC, 115%; in the assay with SN12C renal, 95.8%; with UO-31 renal, 89.4%; in the assay on TK-10 renal, 114%; in the assay with ACHN renal, 109%. For the same compound, the growth in the assay on CAKI-1 renal is 102%; with A498 renal it was 87.7%; with CCRF-CEM leukemia it was 58.1%; with MOLT-4 leukemia, 107%.

Turning to `CN(C)CCCCC(C(=O)CBr)(c1ccccc1)c1ccccc1`, the growth in the assay with SK-MEL-2 melanoma is 53.8%; in the assay on EKVX NSCLC, 48.8%; in the assay with SN12C renal, 20.8%; in the assay with UO-31 renal it was -56.1% (active); in the assay on TK-10 renal it was -47.6% (active); in the assay with ACHN renal it was -65.4% (active). The growth was -23.5% (active) with CAKI-1 renal, 40.2% with A498 renal, 5.74% (active) with CCRF-CEM leukemia and 0.308% (active) with MOLT-4 leukemia.

As for `Cn1c2ccccc2c2c3c(c4c5cccnc5[nH]c4c21)C(=O)N(O)C3=O`, the growth in the assay on SK-MEL-2 melanoma is 97.5%; in the assay with EKVX NSCLC it was 85.9%; with SN12C renal, 22.6%; with UO-31 renal, 31%; in the assay on TK-10 renal it was 97.4%; in the assay with ACHN renal, 17.8%. Also, the growth with CAKI-1 renal is 24%; in the assay with A498 renal it was 109%; with CCRF-CEM leukemia, 13.2%; in the assay on MOLT-4 leukemia it was 0.301% (active).

As for `O=C1c2cccc3cccc(c23)C(=O)N1CC#Cc1ccc2c3c(cccc13)C(=O)N(CCN1CCNCC1)C2=O`, the growth was 113% with SK-MEL-2 melanoma; 104% with EKVX NSCLC; 97.2% with SN12C renal; 97.7% in the assay on UO-31 renal; 141% with TK-10 renal; 74.4% in the assay on ACHN renal. Moreover, the growth is 82.4% in the assay with CAKI-1 renal, 112% in the assay on A498 renal, 7.71% (active) in the assay on CCRF-CEM leukemia and 6.74% (active) with MOLT-4 leukemia.

On to `CC1(C)CC[C@]2(C(=O)Nc3ccccn3)CC[C@]3(C)C(=CC[C@@H]4[C@@]5(C)C/C(=C/c6ccncc6)C(=O)C(C)(C)[C@@H]5CC[C@]43C)[C@@H]2C1`, for which the growth with SK-MEL-2 melanoma was 63.3%; in the assay with EKVX NSCLC, 39.3%; in the assay with SN12C renal it was 34.4%; in the assay on UO-31 renal, 36.9%; in the assay with TK-10 renal, 77.4%; in the assay with ACHN renal it was -11.9% (active). Further, the growth was 40.4% with CAKI-1 renal, -17.2% (active) with A498 renal, 25.4% with CCRF-CEM leukemia and 11.6% in the assay with MOLT-4 leukemia.

For the compound `O=C1/C(=C\c2ccc(Br)o2)SC(=S)N1CCc1ccc(O)cc1`, the growth in the assay with SK-MEL-2 melanoma was 103%; in the assay with EKVX NSCLC, 81.4%; in the assay on SN12C renal, 86.9%; in the assay on UO-31 renal it was -48.4% (active); in the assay with TK-10 renal, 92.8%; with ACHN renal, 49.8%. The growth in the assay on CAKI-1 renal is 27.8%; in the assay with A498 renal, 108%; in the assay on CCRF-CEM leukemia, 21.8%; in the assay on MOLT-4 leukemia, 64.3%.

`CCCCCCCC(=O)SCC/C=C/[C@@H]1CC(=O)NCc2cccc(n2)CN(Cc2ccc3ccccc3c2)CC(=O)N[C@@H](C(C)C)C(=O)O1`: the growth with SK-MEL-2 melanoma was 56.5%; in the assay on EKVX NSCLC it was 53.9%; with SN12C renal, 57.1%; in the assay with UO-31 renal it was 36.4%; with TK-10 renal it was 21.6%; with ACHN renal, 34.7%. The growth is 35.8% in the assay on CAKI-1 renal, 0.931% (active) in the assay with A498 renal, 15.6% in the assay with CCRF-CEM leukemia and 2.35% (active) in the assay with MOLT-4 leukemia.

On to `COc1ccc(-c2cc(=O)oc3ccc(Cl)cc23)cc1F`, for which the growth in the assay with SK-MEL-2 melanoma was 36.3%; with EKVX NSCLC, 38.3%; with SN12C renal, 30.6%; in the assay on UO-31 renal, 48.4%; in the assay with TK-10 renal, 62.9%; in the assay on ACHN renal, 34.8%. Besides, the growth with CAKI-1 renal was 27%; in the assay with A498 renal, 2.69% (active); with CCRF-CEM leukemia, 11.8%; with MOLT-4 leukemia, 7.8% (active).

Regarding `CN(C)c1ccc(N)c2ccccc12`, the growth with SK-MEL-2 melanoma was 89.6%; in the assay with EKVX NSCLC, 49.2%; with SN12C renal it was -62.2% (active); in the assay on UO-31 renal, 52.7%; with TK-10 renal, 128%; in the assay with ACHN renal it was 67.2%. In addition, the growth in the assay with CAKI-1 renal was 69.4%; in the assay on A498 renal it was 183%; in the assay on CCRF-CEM leukemia it was 41.8%; in the assay with MOLT-4 leukemia, 40.7%.

Consider `Nc1c(C(=O)Nc2c(Cl)cccc2Cl)sc2nc3c(cc12)C(=O)CCC3`, for which the growth with SK-MEL-2 melanoma is 27.3%; in the assay on EKVX NSCLC, 76%; with SN12C renal it was 47.6%; in the assay with UO-31 renal, 48.3%; in the assay on TK-10 renal, 59.5%; with ACHN renal, 50.9%. In addition, the growth was 41.5% with CAKI-1 renal, 2.03% (active) in the assay with A498 renal, 54.8% in the assay on CCRF-CEM leukemia and 65.3% with MOLT-4 leukemia.

In the case of `COc1cccc(-c2nn(-c3ccccc3)cc2-c2ccnc(NCCCNS(=O)(=O)c3ccccc3)c2)c1`, the growth in the assay on SK-MEL-2 melanoma was 29.7%; in the assay on EKVX NSCLC, 46.5%; with SN12C renal, 38.7%; with UO-31 renal, 13.8%; in the assay on TK-10 renal, 46.9%; with ACHN renal, 28.1%. The growth with CAKI-1 renal is 48.4%; with A498 renal, 42.3%; in the assay on CCRF-CEM leukemia, 14.4%; in the assay with MOLT-4 leukemia it was 8.92% (active).

With `Cc1nn(-c2ccc(Cl)cc2)c(=O)n1CCn1cnc2ccccc21`, the growth in the assay on SK-MEL-2 melanoma was 109%; with EKVX NSCLC, 102%; in the assay with SN12C renal, 105%; in the assay on UO-31 renal, 90.8%; in the assay with TK-10 renal, 108%; in the assay on ACHN renal, 109%. For the same compound, the growth with CAKI-1 renal was 95.8%; in the assay with A498 renal, 95.6%; in the assay with CCRF-CEM leukemia it was 106%; in the assay on MOLT-4 leukemia, 100%.

In the case of `CC(=O)c1c(C)[nH]c(-c2nc3ccc(N4CCN(C)CC4)cc3[nH]2)c1-c1ccc2c(c1)OCCO2`, the growth in the assay with SK-MEL-2 melanoma was 76.4%; in the assay with EKVX NSCLC, 45.2%; in the assay with SN12C renal it was 58.5%; in the assay with UO-31 renal, 9.19% (active); in the assay on TK-10 renal, 1.44% (active); in the assay on ACHN renal it was 29.3%. Also, the growth was 13.3% in the assay with CAKI-1 renal, 45.5% in the assay with A498 renal, 50.3% in the assay with CCRF-CEM leukemia and 58.3% in the assay on MOLT-4 leukemia.

The values above are taken from PubChem BioAssay (NCI).
